Source: PubChem
ERK AVP block: vasopressin-driven ERK pathway inhibition | HEK293-V1b, vasopressin-stimulated pERK AlphaScreen | Potency, µM (highest dose often 57.5 µM), hits mostly inhibitors | hit rate 0.99% among 72,000; further: nearly all actives have a fitted effect of over 55% in size
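HEK293 cells stably expressing V1b receptor, preincubated 30 min at 37 °C with compound, then stimulated 5 min with 25 nM vasopressin. Phospho-ERK by AlphaScreen SureFire after 5 h RT; normalized to DMSO and vasopressin; AC50 by Hill fit.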
TSHR agonist: activates the human thyroid stimulating hormone receptor. AID 926. Potency, µM (top dose mostly 57.1 µM), usual class: activators. HEK293-CNG-TSHR cells (CNG channel as cAMP sensor), membrane potential dye, cAMP. hit rate 0.48% among 73,000; active means well fitted activation curve with a large enough effect in the main read-out, with a control signal flat, not every such curve was filed as active; inconclusive means small, poorly fitted or top-dose-only effect, or a change in a side signal; inactive means no such curve, though single readings can be large or run the other way; reference of the percent scale not stated here;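 further: the control signal comes from parental cells without the receptor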
Target sequence (P16473 whole entry, looked up): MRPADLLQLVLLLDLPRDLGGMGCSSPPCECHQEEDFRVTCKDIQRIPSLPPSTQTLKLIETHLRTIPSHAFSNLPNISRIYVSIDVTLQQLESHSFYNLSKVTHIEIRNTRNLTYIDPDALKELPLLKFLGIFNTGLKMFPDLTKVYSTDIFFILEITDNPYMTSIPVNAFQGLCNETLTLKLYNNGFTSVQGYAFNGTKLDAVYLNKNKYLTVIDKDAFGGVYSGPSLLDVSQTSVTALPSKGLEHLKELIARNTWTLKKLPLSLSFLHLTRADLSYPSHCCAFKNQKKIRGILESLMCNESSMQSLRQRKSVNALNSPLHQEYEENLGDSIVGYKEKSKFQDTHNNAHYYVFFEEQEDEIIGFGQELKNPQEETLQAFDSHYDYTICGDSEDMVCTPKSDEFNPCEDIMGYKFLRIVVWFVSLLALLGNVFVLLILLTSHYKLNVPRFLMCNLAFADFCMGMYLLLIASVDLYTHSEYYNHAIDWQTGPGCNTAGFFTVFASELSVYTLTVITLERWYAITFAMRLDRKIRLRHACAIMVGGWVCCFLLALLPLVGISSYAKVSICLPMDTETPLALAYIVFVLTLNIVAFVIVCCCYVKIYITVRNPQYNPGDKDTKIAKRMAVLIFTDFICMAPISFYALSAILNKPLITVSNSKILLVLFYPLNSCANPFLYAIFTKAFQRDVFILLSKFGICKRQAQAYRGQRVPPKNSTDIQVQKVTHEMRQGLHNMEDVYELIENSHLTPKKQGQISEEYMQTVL
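HEK 293 cells stably expressing TSHR and a cAMP-gated CNG channel; parental CNG-only cells as counterscreen. Cells preloaded 60 min with membrane potential dye plus 100 uM RO 20-1724, then compound 30 min; fluorescence read at 590 nm.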
HEK293 cAMP ctrl: parental HEK293 cAMP activation (counter-screen). parental HEK293 CNG cAMP sensor, membrane potential fluorescence. Potency, µM (titrated, usually from 57.1 µM), hits mostly activators. hit rate 2.5% among 73,000. AID 938; further: nearly all actives have a fitted effect of over 55% in size
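Parental HEK 293 cells stably expressing a cAMP-gated CNG channel were loaded with membrane potential dye containing 100 uM RO 20-1724 for 60 min. Compound added for 30 min; depolarization read as fluorescence intensity at 590 nm.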
CRE-bla Fsk: CRE-bla signaling modulation under forskolin stimulation. CHO CRE-bla reporter (cAMP response element driving beta-lactamase), forskolin EC10, beta-lactamase ratio. Potency, µM (titrated, usually from 38.2 µM), usual class: activators. hit rate 2.5% among 71,000. AID 662; active means well fitted activation curve with a large enough effect in the signal ratio, with a control signal flat, not every such curve was filed as active; inconclusive means small, poorly fitted or top-dose-only effect, or effect the other way, or a change in a side signal; the % refers to the signal ratio
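Using CellSensor CRE-bla CHO cells in Opti-MEM with 0.5% dialyzed FBS, compounds were titrated with EC10 NKH 477 for 3 h at 37 °C. CCF4 ratio (460/530 nm) gave %Activity; AC50 derived.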
Of the large screens only hits and unclear results are named; the others gave an inactive call; ! = not confirmed by another sample. A selection: hits, their analogues and other compounds. The true share with any hit is near 6%. Unless noted, the call rests on the fitted dose curve; in most records, active means well fitted curve in the direction sought with a large enough effect; inconclusive means small, poorly fitted or top-dose-only effect, or another doubt; inactive means no such curve, though single readings can be large; an effect the other way counts as inactive or inconclusive.

Cc1ccc(CN2C(=O)C(C)(C)Oc3ccc(C(=O)N4CCCCC4)cc32)cc1	TSHR agonist inconclusive, HEK293 cAMP ctrl 25µM, CRE-bla Fsk inconclusive
O=C(NCc1ccco1)C(c1cccs1)N(Cc1ccccc1)C(=O)Cn1nnc2ccccc21 (centres undefined)	TSHR agonist inconclusive, HEK293 cAMP ctrl 10µM
O=C(Nc1cccc(C(F)(F)F)c1)C1CCCN(c2ncccn2)C1 (centres undefined)	TSHR agonist inconclusive, HEK293 cAMP ctrl 25.1µM
C=C/C1=C/Cc2ccccc2C(C[N+](=O)[O-])C(C(=O)OC)(C(=O)OC)C1 (centres undefined)	TSHR agonist inconclusive, HEK293 cAMP ctrl inconclusive (no result: CRE-bla Fsk)
CC1CCN(C(=O)CSc2nnc(-c3cc4ccccc4cc3O)n2Cc2ccco2)CC1	TSHR agonist 25µM
COc1ccc(-n2c(=O)c(C)nc3cnc(Nc4ccccc4)nc32)cc1	TSHR agonist inconclusive, HEK293 cAMP ctrl inconclusive, CRE-bla Fsk inconclusive
COC(=O)[C@H]1C[C@@H]1[C@H](NC(=O)c1cc(C)nn1C)c1ccccc1	none
O=C(Nc1ccc(S(=O)(=O)N2CCCC2)cc1)c1ccc(CN2CCOCC2)cc1	ERK AVP block 10µM (no result: TSHR agonist)
CC(=O)OC[C@@H]1O[C@H](CCO/N=C(\C)CCN2CCCc3nc(C)c(C)cc32)C=C[C@@H]1OC(C)=O	none (no result: CRE-bla Fsk)
COC(=O)c1ccc(CSc2ncnc3c2oc2ccccc23)o1	TSHR agonist inconclusive, HEK293 cAMP ctrl inconclusive, CRE-bla Fsk 2.5µM
Cc1cc(C)nc(-n2nc(C)cc2NC(=O)CN2CCC(C)CC2)n1	TSHR agonist inconclusive, HEK293 cAMP ctrl inconclusive, CRE-bla Fsk inconclusive
Cc1ccc(-n2ncc(C#N)c2/N=C/N2CCCCCC2)cc1	TSHR agonist inconclusive, HEK293 cAMP ctrl 32µM
CCC(C)N(C(=O)Cn1nnc2ccccc21)C(C(=O)NCc1ccco1)c1cccc(OC)c1 (centres undefined)	TSHR agonist inconclusive, HEK293 cAMP ctrl 16µM
CCOC(=O)c1cc2c(=O)n3ccccc3nc2n(CCCOC)c1=NC(=O)C(C)(C)C	CRE-bla Fsk inconclusive (no result: TSHR agonist)
CCCc1nc2oc3c(NCCOCCO)ncnc3c2c2c1COC(C)(C)C2	ERK AVP block inconclusive, CRE-bla Fsk 2µM
CCN1CCCC1Cn1c(-c2ccccc2)nc2c(NC3CCCCC3)nc(C)nc21 (centres undefined)	TSHR agonist inconclusive, HEK293 cAMP ctrl 20µM
Cc1ccc(-n2nc(C)c3c(-c4cccs4)c(C#N)c(N)nc32)cc1	TSHR agonist inconclusive, HEK293 cAMP ctrl inconclusive, CRE-bla Fsk inconclusive
CN(C)c1ncc2ncc(=O)n(C)c2n1	CRE-bla Fsk inconclusive
CCC1=C2CC[C@H]3C(=O)N(CC)C(=O)[C@H]3[C@H]2[C@@]2(Cc3ccccc3)C(=O)N(CC3CC3)C(=O)N2C1=O	none (no result: TSHR agonist, HEK293 cAMP ctrl, CRE-bla Fsk)
COc1ccc(-c2csc(Cc3nnc4n3CCCCC4)n2)cc1OC	CRE-bla Fsk 12.6µM
Cc1noc(C)c1-c1cncnc1NCc1cccnc1	none
O=C(Nc1cccc(F)c1)N1CCCC2(CCN(C(=O)c3cccc(F)c3)CC2)C1	TSHR agonist inconclusive, HEK293 cAMP ctrl inconclusive
CCCc1cc(=O)n2[nH]c(C)nc2n1	none
O=C(NCc1cccc(C(F)(F)F)c1)C1CCCN(c2ncccn2)C1 (centres undefined)	none
Cc1c(/C=N/n2cnnc2)c2ccccc2n1C	TSHR agonist inconclusive, HEK293 cAMP ctrl inconclusive
O=C(Nc1ccccc1)N1CCCC2(CCN(C(=O)c3cc(C(F)(F)F)cc(C(F)(F)F)c3)CC2)C1	TSHR agonist 25µM, CRE-bla Fsk inconclusive
O=c1cnc2cncnc2n1Cc1ccccc1	TSHR agonist 25µM, CRE-bla Fsk inconclusive
COc1ccccc1-c1nnc2sc(-c3cc4ccccc4o3)nn12	TSHR agonist inconclusive, HEK293 cAMP ctrl 25µM, CRE-bla Fsk 4µM
COc1cccc(Cn2c(=O)c(-c3cc(F)cc(F)c3)nc3cnc(N4CCOCC4)nc32)c1	CRE-bla Fsk inconclusive
O=C1C=C[C@@H](O)[C@H]2[C@@H]3C(=O)N(Cc4ccc5c(c4)OCO5)C(=O)[C@@H]3CC[C@H]12	none (no result: CRE-bla Fsk)
COc1ccc(-c2cc(C(=O)N/N=C/c3ccc(OC)c(OC)c3)[nH]n2)cc1	none (no result: ERK AVP block, CRE-bla Fsk)
O=C(NCCNC(=O)C(c1ccccc1)c1ccccc1)c1ccco1	TSHR agonist inconclusive, HEK293 cAMP ctrl inconclusive
CCc1cc2c(nc1CC)CCN(CC/C(C)=N/O[C@@H](C)c1cn([C@H](CO)Cc3ccccc3)nn1)C2	none (no result: CRE-bla Fsk)
c1ccc(-c2csc3ncn4cnnc4c23)cc1	ERK AVP block 6.31µM, CRE-bla Fsk inconclusive
Cc1nc2cncnc2n(Cc2ccccc2Cl)c1=O	none
O=C(C1CCC(CNS(=O)(=O)c2cccc3cccnc23)CC1)N1CCCC1 (centres undefined)	TSHR agonist inconclusive, HEK293 cAMP ctrl 25µM
CCCn1c(C)nc2c(c1=O)c1nc3ccccc3nc1n2CCc1ccccc1	TSHR agonist inconclusive, HEK293 cAMP ctrl inconclusive, CRE-bla Fsk inconclusive
CCCCCS(=O)(=O)CCCCCCCCCCn1c(-c2ccc(O)cc2)c(C)c2cc(O)ccc21	ERK AVP block inconclusive (no result: CRE-bla Fsk)
CCCCC(=O)NC1(C(F)(F)F)C(=O)N(Cc2ccco2)C(C)=C1C(=O)OC (centres undefined)	TSHR agonist 15.8µM, CRE-bla Fsk inconclusive
CCN(CC)CCCC(C)NC(=O)c1ccc(Cc2nc3ccccc3[nH]2)cc1 (centres undefined)	none (no result: ERK AVP block, CRE-bla Fsk)
CC(=O)OCC1OC(n2cnc3c(Cl)nc(Cl)nc32)C(OC(C)=O)C1OC(C)=O (centres undefined)	none (no result: TSHR agonist, HEK293 cAMP ctrl, CRE-bla Fsk)
Cc1ccc(C(C(=O)NC2CCCC2)N(Cc2ccc(F)cc2)C(=O)c2csnn2)o1 (centres undefined)	TSHR agonist inconclusive, HEK293 cAMP ctrl 15.8µM
CC(C)(C)N1C(=O)[C@H]2[C@H]3[C@H](O)[C@H](O)C/C(=N/OC[C@@H](O)COCc4ccco4)[C@@H]3CC[C@@H]2C1=O	none (no result: CRE-bla Fsk)
CCC(Sc1nc2n[nH]c(C)c2c(=N)n1-c1cccc(Cl)c1)C(=O)NCCOC (centres undefined)	CRE-bla Fsk 13µM
CC(C)(C)n1nnnc1C(c1cccs1)N1CCCc2ccccc21 (centres undefined)	TSHR agonist inconclusive, HEK293 cAMP ctrl 16µM
c1ccc2c(c1)oc1c(NCCN3CCOCC3)ncnc12	none
C=CCn1c(SCC(=O)NCC2CCCO2)nc2scc(-c3ccco3)c2c1=O (centres undefined)	CRE-bla Fsk 6.31µM
C[C@H](Oc1ccc(Oc2cnc3ccc(Cl)cc3n2)cc1)C(=O)O	CRE-bla Fsk inconclusive
CCOC(=O)CCc1c(C)c2ccc(OC(C)C(=O)OCC)c(C)c2oc1=O (centres undefined)	TSHR agonist inconclusive, HEK293 cAMP ctrl 20µM
NCS(=O)(=O)O	none
NC[C@](O)(CS(=O)(=O)O)c1ccc(Cl)cc1	TSHR agonist 0.13µM!
Cc1nc2cnc(N(C)C)nc2n(CCc2ccccc2)c1=O	ERK AVP block inconclusive, TSHR agonist inconclusive, HEK293 cAMP ctrl 16µM, CRE-bla Fsk 7.9µM
Cn1c(=O)c2c(nc(NC3CCCCC3)n2Cc2ccccc2)n(C)c1=O	TSHR agonist inconclusive, HEK293 cAMP ctrl inconclusive, CRE-bla Fsk 10µM (no result: ERK AVP block)
CS(=O)(=O)c1ccc(/C=N\NC(N)=S)cc1	none
CCC[C@@H]1C[C@@]1(CCC)C(NC(=O)c1cccs1)c1ccc(Cl)cc1 (some centres undefined)	TSHR agonist inconclusive, HEK293 cAMP ctrl inconclusive
CCCc1nc2oc3c(NCCN4CCOCC4)ncnc3c2c2c1CCCC2	CRE-bla Fsk 0.79µM
CCOc1ccccc1NC(=O)CSc1c(C)n[nH]c1C	none
CCC(c1nnnn1CCc1ccccc1)N(Cc1ccco1)Cc1cc2cc(C)cc(C)c2[nH]c1=O (centres undefined)	TSHR agonist inconclusive, HEK293 cAMP ctrl 13µM
O=C(c1ccccc1)c1nc[nH]c1C(=O)Nc1ccccc1	CRE-bla Fsk 10µM
